Among all 38,000 compounds or so, about 1,200 (3.2%) showed an effect of 50% or more. The median lay at about -58%. Shown is part of a subset that was picked to be rich in strong results.
Test system: Plasmodium falciparum
Assay: Calibr Malaria Delayed Death Assay SOP
Type: functional, organism-based
Design: scale not given: in the data most compounds retested in dose-response had high values
Conditions: concentration 4.99e-06 (unit not given; other assays of the set use mol/L)

Row | Compound | Percent Effect [%]
1 | Cc1[nH]c(=O)[nH]c(=O)c1CN1CCCC(CCc2ccccc2F)C1 (stereo not given) | -31.73
2 | FC1(F)CCN(Cc2ccncc2)CC12CCN(c1cccnc1)C2.O=C(O)C(F)(F)F.O=C(O)C(F)(F)F.O=C(O)C(F)(F)F (stereo not given) | 15.13
3 | O=C(O)C(F)(F)F.O=C(c1ccco1)N1CCOCC2(CCN(C3CCOCC3)C2)C1 (stereo not given) | -3.89
4 | Cc1ccc(CNC(C)(C)c2noc(C(C)(C)C)n2)o1 | -93.54
5 | COc1ccc(C2(NC(=O)c3ccc(=O)n(C)n3)CCCC2)cc1 | -78.19
6 | CCC(CNC(=O)c1ccccn1)N1CCc2ccccc2C1 (stereo not given) | 22.7
7 | Cl.Cl.OC(CN1CCN(Cc2cc(F)ccc2F)CC1)C1CC1 (stereo not given) | 0.4009
8 | CCCC(=O)N1CCc2c(CNS(C)(=O)=O)cncc2C1.Cl | -54.25
9 | O=C(CCc1nc2cc(Br)cnc2[nH]1)NCCCN1CCOCC1 | -51.18
10 | Cn1cc(-c2cnc(N3CCOCC3)nc2)cc1C(=O)NCCC#N.O=C(O)C(F)(F)F | -137.7
11 | Cn1ncc(C(=O)O)c1C(=O)Nc1nc2ccccc2s1 | -36.51
12 | Cc1cccc(CN2CCc3ncnc(N4CCCC4)c3CC2)n1.O=C(O)C(F)(F)F | -17.07
13 | CC(C)(C)OC(=O)N1CCN(c2nnc(Br)s2)CC1 | -125.7
14 | O=C(NCCc1c[nH]c2ccccc12)C1(n2cnnn2)CCCCC1 | -28.02
15 | COc1ccccc1OCCN(C)c1cc(C)nc(N)n1 | 69.29
16 | O=C(CC1NC(N2CCc3ccccc32)=NC1=O)Nc1ccc(Cl)cc1 (stereo not given) | -176.9
17 | CCN(CC)CC1CN(CCc2ccccc2)Cc2nccn2C1.O=C(O)C(F)(F)F.O=C(O)C(F)(F)F (stereo not given) | 57.03
18 | Cc1nc(C)n(CC2CCCN2Cc2ncc(C(C)(C)C)o2)n1 (stereo not given) | 60.71
19 | CC(C)Cn1ncc(C(=O)NS(=O)(=O)c2ccccc2)c1C1CC1 | -129.8
20 | Cc1cc(C)n(C2CN(CC(O)COc3ccc(F)cc3)C2)n1 (stereo not given) | -22.32
21 | Cn1c2c(c(=O)n1C)CN(C(=O)c1cnccn1)CCC2 | -106.6
22 | O=C1CC(c2ccncc2)c2c(sc3c2CCCC3)N1 (stereo not given) | 55.71

Row | Compound | Percent Effect [%]
23 | Cn1cc(NC(=O)CNC(=O)N2CCN(c3ccc(Cl)cc3)CC2)cn1 | 2.407
24 | N#Cc1ccc(NCC(O)c2ccco2)c(C(F)(F)F)c1 (stereo not given) | -33.98
25 | COc1c(C)cnc(CN(C)C2CCCCC2)c1C | 76.34
26 | O=C(O)CCc1nc2nccc(-c3ccc(F)cc3)n2n1 | -150.8
27 | Cc1cc(C)n(C2CN(CCc3ccncc3)C2)n1 | -117
28 | COc1ccccc1CNC(=O)COc1ccc2c(c1)OCC2O (stereo not given) | -166.7
29 | CCCc1ccc(CN2CCC3(CC2)CNC(=O)C3)o1 | 20.41
30 | O=C1CCCN1CCC1CCN(C2CCCNC2)CC1 (stereo not given) | -108.9
31 | CCC(O)(CNCc1cc[nH]n1)c1ccc(Br)cc1 (stereo not given) | 76.25
32 | Cc1noc(C)c1CN1C[C@H]2CNC[C@H]2C1 | 5.878
33 | COc1ccc(F)cc1CN1CCC(O)(CN2CCCCC2)C1 (stereo not given) | 69.8
34 | CN1CCC(CCNC(=O)N2CCN(Cc3ccon3)CC2)CC1 | -51.38
35 | CC1CCC(NC(=O)NCC(C)(C)CCS(C)(=O)=O)CC1 (stereo not given) | -129.7
36 | Cc1ccc(OCCCC(=O)NC(C)c2nnc3n2CCC3)cc1 (stereo not given) | -64.5
37 | Cc1cc(C(=O)N(CCN(C)C)Cc2ccc(Cl)cc2)no1 | 51.61
38 | Fc1ccc(CN2CCOCC3(CCN(Cc4nccs4)C3)C2)cc1.O=C(O)C(F)(F)F.O=C(O)C(F)(F)F (stereo not given) | -2.709
39 | O=C(O)C(F)(F)F.O=C(O)C(F)(F)F.O=C(O)c1c(-c2cncnc2)ncc2c1CCN(Cc1ccco1)C2 | -132.8
40 | N#Cc1c[nH]nc1NCc1ccc2c(c1)OCO2 | -94.84
41 | COc1cccc(OCCNS(=O)(=O)Cc2ccccc2)c1 | -90.07
42 | CN(Cc1ccccc1)c1ncccc1CNC(=O)c1ccnn1C | -17.51
43 | CN(Cc1ccncc1)Cc1nccn1Cc1ccccc1 | -44.2
44 | CC(C)CN1CCCC2(CCN(c3ccc(C#N)cn3)C2)C1.O=C(O)C(F)(F)F (stereo not given) | 4.981

Row | Compound | Percent Effect [%]
45 | CC(C)Nc1nc(-c2ccccc2)nc2c1CCN(C(=O)C1CC1)CC2.O=C(O)C(F)(F)F | 24.24
46 | CN(C)c1nc(N2CCCC2)nc2c1CCN(Cc1nccn1C)CC2.O=C(O)C(F)(F)F | 3.003
47 | CC(=O)N1CCC2(CCN(Cc3cccc(F)c3)CC2)CC1.O=C(O)C(F)(F)F | -62.85
48 | COCCn1c2c(ccc1=O)CCN(C(=O)NC1CC1)CC2 | -102.5
49 | COc1ccc(CN2CCNC(=O)CC2)cc1SC(F)(F)F | 74.78
50 | c1coc(CN2CCc3ncnc(C4CCOC4)c3CC2)c1 (stereo not given) | -48.34
51 | Cn1cnnc1CC1CCN(Cc2nn(C)c3cccc(Cl)c23)CC1 | -15.19
52 | CN1C(=O)CC(c2cnn(C)c2)C12CCN(C(=O)c1ccco1)CC2 (stereo not given) | -26.83
53 | O=C(CCn1ccc2ccc(F)cc21)/N=c1\[nH]nc(C2CCCO2)s1 (stereo not given) | -163.8
54 | Cc1ccc(N(CC(=O)N2CCCCC2)C(=O)C2CCCO2)cc1 (stereo not given) | -77.19
55 | CN(CCn1cnc(-c2ccccc2)c1-c1ncc[nH]1)S(C)(=O)=O | -10.43
56 | CNc1cc(C)nc(-c2cc(NC)nc3[nH]ccc23)n1 | 49.01
57 | CC(C)[C@H]1CN(S(=O)(=O)c2cccnc2)C[C@@H]1N | -121.7
58 | CCc1ccsc1C(=O)N1CCCN(Cc2cnn(CC)c2)CC1 | -131.2
59 | NC1(C(=O)NCC2CCCN(Cc3cccc4nonc34)C2)CCC1 (stereo not given) | 38.45
60 | COc1ncccc1CN1CCC2(CC1)CN(c1ccccn1)CCO2.O=C(O)C(F)(F)F.O=C(O)C(F)(F)F.O=C(O)C(F)(F)F | 55.38
61 | Cc1nc(CNc2nc(-c3ccco3)nc3c2CCNCC3)n[nH]1 | -85.54
62 | COc1c(C)cnc(CN2CCOC(Cn3cc(C)cn3)C2)c1C (stereo not given) | -74.84
63 | CCSc1nc2ccccc2c(=O)n1OCC(=O)OC | -35.88
64 | CC(C)Oc1ccc(CNC(=O)c2cc(C(N)=O)cs2)cc1F | -80.32
65 | NC(=O)C1CCN(c2ccc(C(=O)N3CCc4ccccc43)cn2)C1 (stereo not given) | -37.49

Reference: ChEMBL document CHEMBL3988442, “University of Dundee, Small-Polar-MMV Screening Library” (2021)
